Experiments:
[1] = target: Rho-associated protein kinase 1 (Homo sapiens) (UniProt Q13464); details: at 1 µM;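 further: reported values are mean percent inhibition of ROCK1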
[2] = target: Rho-associated protein kinase 2 (Homo sapiens) (UniProt O75116); details: at 0.1 µM
[3] = target: Rho-associated protein kinase 2 (Homo sapiens) (UniProt O75116); details: at 1 µM
[4] = target: Ribosomal protein S6 kinase alpha-1 (Homo sapiens) (UniProt Q15418); details: at 0.1 µM
[5] = target: Ribosomal protein S6 kinase alpha-1 (Homo sapiens) (UniProt Q15418); details: at 1 µM
[6] = target: Ribosomal protein S6 kinase alpha-3 (Homo sapiens) (UniProt P51812); details: at 0.1 µM
[7] = target: Ribosomal protein S6 kinase alpha-3 (Homo sapiens) (UniProt P51812); details: at 1 µM
[8] = target: Ribosomal protein S6 kinase alpha-2 (Homo sapiens) (UniProt Q15349); details: at 0.1 µM
[9] = target: Ribosomal protein S6 kinase alpha-2 (Homo sapiens) (UniProt Q15349); details: at 1 µM
[10] = target: Ribosomal protein S6 kinase alpha-6 (Homo sapiens) (UniProt Q9UK32); details: at 0.1 µM
[11] = target: Ribosomal protein S6 kinase alpha-6 (Homo sapiens) (UniProt Q9UK32); details: at 1 µM
[12] = target: T1, Serine/threonine-protein kinase Sgk1 (Homo sapiens) (UniProt O00141); details: at 0.1 µM
T1 sequence (whole entry): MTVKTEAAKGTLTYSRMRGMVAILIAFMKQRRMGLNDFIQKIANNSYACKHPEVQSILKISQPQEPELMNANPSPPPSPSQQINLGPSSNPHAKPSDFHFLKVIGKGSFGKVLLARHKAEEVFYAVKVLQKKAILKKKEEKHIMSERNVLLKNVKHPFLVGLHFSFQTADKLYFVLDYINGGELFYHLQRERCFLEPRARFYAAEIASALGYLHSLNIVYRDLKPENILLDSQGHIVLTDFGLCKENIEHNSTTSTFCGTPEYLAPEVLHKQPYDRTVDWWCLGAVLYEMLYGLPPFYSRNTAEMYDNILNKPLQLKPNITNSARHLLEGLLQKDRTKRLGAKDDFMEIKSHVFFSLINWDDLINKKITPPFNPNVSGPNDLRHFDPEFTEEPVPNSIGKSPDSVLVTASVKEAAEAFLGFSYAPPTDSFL

[13] = target: T1, Serine/threonine-protein kinase Sgk1 (Homo sapiens); details: at 1 µM
[14] = target: T2, Serine/threonine-protein kinase Sgk2 (Homo sapiens) (UniProt Q9HBY8); details: at 0.1 µM
T2 sequence (whole entry): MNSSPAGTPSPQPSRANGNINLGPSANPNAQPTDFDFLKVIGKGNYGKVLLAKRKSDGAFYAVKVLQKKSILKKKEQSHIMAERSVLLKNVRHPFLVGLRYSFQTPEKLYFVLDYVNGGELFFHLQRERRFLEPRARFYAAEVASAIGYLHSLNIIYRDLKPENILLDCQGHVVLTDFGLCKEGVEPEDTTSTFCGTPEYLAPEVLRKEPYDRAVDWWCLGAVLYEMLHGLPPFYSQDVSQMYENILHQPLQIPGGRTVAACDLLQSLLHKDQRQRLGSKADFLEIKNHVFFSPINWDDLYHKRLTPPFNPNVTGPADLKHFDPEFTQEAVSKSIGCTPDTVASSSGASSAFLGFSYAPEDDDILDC

[15] = target: T2, Serine/threonine-protein kinase Sgk2 (Homo sapiens); details: at 1 µM
[16] = target: T3, Serine/threonine-protein kinase Sgk3 (Homo sapiens) (UniProt Q96BR1); details: at 0.1 µM
T3 sequence (whole entry): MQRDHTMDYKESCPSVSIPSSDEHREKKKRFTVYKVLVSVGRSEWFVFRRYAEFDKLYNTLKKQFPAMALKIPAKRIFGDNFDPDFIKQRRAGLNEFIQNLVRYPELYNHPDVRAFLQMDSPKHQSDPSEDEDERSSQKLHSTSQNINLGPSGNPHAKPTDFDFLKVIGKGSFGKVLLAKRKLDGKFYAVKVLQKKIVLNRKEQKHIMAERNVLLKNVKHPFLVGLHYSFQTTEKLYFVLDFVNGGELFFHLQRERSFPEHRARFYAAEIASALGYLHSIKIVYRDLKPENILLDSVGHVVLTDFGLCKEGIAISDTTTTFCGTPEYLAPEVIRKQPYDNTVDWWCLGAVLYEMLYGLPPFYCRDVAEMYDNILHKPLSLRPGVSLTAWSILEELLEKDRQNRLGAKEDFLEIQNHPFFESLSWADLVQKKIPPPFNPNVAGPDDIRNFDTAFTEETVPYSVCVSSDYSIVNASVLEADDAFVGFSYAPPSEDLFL

[17] = target: T3, Serine/threonine-protein kinase Sgk3 (Homo sapiens); details: at 1 µM
[18] = target: 5'-AMP-activated protein kinase catalytic subunit alpha-1 (Homo sapiens) (UniProt Q13131); details: at 0.1 µM
[19] = target: 5'-AMP-activated protein kinase catalytic subunit alpha-1 (Homo sapiens) (UniProt Q13131); details: at 1 µM
[20] = target: 5'-AMP-activated protein kinase catalytic subunit alpha-2 (Homo sapiens) (UniProt P54646); details: at 0.1 µM;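 further: mean inhibition measured on the AMPK complex of alpha2, beta1 and gamma1 subunits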
5'-AMP-activated protein kinase catalytic subunit alpha-2 (Homo sapiens), sequence (P54646 whole entry, looked up): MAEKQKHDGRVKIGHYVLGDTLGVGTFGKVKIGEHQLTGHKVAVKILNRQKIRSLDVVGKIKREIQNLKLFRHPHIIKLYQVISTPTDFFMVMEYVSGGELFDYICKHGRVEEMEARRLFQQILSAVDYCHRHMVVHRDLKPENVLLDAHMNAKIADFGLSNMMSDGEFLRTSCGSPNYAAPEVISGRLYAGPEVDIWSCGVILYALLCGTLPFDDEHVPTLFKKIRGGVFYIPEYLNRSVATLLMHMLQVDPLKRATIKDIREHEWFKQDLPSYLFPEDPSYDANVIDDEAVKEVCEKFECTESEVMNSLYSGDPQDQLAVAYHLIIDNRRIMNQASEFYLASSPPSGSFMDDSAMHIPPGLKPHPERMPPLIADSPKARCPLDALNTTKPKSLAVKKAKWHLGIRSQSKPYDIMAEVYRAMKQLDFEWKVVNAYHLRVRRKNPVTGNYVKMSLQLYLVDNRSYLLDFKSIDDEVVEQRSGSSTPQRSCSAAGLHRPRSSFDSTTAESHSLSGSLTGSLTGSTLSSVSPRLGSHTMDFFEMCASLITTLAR

Ribosomal protein S6 kinase alpha-1 (Homo sapiens), sequence (Q15418 whole entry): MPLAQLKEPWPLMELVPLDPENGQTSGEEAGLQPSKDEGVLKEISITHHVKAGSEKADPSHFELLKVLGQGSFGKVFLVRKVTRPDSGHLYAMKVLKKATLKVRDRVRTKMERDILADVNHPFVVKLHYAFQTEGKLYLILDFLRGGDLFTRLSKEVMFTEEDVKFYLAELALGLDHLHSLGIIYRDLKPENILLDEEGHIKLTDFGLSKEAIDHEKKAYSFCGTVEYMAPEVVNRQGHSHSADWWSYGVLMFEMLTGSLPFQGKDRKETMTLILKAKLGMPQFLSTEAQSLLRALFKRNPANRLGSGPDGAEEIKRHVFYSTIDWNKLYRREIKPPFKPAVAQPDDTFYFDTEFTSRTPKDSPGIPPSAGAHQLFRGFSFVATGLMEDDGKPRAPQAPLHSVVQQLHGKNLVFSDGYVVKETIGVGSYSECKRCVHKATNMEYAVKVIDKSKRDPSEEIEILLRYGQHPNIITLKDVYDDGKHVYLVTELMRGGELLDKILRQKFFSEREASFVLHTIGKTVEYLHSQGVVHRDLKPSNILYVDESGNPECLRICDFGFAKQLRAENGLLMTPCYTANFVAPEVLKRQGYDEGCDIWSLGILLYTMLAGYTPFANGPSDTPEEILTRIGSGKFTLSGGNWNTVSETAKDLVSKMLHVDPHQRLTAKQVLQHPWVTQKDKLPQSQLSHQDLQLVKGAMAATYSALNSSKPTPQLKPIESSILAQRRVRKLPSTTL
Ribosomal protein S6 kinase alpha-3 (Homo sapiens), sequence (P51812 whole entry): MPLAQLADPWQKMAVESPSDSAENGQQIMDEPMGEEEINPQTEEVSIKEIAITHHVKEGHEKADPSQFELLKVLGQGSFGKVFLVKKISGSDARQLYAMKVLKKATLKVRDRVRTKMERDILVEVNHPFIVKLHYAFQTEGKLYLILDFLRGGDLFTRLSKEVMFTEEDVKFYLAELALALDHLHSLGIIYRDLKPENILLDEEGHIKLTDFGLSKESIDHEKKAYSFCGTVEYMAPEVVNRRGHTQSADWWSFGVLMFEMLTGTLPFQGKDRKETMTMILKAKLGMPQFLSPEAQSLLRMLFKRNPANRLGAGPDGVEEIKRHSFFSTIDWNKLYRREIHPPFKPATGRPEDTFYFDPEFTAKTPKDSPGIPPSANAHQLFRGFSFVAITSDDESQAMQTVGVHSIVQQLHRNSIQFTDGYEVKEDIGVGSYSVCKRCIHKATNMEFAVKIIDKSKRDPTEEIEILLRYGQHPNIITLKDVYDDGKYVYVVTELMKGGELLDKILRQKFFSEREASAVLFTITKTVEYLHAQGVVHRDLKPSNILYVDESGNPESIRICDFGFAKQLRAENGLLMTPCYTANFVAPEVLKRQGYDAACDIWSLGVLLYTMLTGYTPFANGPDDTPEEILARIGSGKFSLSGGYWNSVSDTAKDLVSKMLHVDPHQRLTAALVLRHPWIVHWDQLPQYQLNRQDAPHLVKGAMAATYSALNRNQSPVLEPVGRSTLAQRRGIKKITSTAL
Rho-associated protein kinase 1 (Homo sapiens), sequence (Q13464 2-1354 limits assumed): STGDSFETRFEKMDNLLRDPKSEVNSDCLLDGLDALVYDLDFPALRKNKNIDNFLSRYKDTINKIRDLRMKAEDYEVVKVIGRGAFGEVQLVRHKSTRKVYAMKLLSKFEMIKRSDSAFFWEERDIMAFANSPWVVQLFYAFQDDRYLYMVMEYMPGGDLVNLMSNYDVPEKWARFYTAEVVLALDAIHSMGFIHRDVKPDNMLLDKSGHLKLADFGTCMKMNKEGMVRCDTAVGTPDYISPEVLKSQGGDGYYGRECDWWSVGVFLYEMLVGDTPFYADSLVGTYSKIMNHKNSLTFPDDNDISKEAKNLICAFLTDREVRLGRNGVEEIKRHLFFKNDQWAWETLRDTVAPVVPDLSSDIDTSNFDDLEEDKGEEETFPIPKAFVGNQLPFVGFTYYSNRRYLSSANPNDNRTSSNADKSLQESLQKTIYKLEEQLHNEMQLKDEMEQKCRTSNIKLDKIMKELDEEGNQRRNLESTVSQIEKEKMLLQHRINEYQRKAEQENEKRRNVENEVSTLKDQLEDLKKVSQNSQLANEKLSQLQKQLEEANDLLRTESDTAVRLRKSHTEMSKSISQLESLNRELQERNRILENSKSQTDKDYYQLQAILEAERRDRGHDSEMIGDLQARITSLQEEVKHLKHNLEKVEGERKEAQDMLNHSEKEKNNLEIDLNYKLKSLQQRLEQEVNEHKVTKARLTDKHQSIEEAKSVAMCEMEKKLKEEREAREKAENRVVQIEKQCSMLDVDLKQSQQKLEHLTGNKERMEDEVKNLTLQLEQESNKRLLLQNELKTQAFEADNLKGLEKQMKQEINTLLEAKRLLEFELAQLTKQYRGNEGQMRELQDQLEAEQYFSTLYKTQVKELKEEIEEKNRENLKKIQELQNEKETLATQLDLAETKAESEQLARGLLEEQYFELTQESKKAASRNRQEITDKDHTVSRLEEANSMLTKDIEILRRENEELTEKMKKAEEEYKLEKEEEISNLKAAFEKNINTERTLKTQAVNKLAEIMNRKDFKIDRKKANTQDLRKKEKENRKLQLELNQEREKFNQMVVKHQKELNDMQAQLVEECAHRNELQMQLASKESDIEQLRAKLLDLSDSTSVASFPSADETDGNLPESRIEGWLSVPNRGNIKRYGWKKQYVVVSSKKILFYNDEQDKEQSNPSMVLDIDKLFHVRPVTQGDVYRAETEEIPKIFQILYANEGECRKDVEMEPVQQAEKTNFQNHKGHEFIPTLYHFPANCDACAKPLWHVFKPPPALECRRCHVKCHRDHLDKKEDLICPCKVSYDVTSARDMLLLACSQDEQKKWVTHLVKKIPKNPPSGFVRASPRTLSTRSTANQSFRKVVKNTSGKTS
Ribosomal protein S6 kinase alpha-2 (Homo sapiens), sequence (Q15349 whole entry): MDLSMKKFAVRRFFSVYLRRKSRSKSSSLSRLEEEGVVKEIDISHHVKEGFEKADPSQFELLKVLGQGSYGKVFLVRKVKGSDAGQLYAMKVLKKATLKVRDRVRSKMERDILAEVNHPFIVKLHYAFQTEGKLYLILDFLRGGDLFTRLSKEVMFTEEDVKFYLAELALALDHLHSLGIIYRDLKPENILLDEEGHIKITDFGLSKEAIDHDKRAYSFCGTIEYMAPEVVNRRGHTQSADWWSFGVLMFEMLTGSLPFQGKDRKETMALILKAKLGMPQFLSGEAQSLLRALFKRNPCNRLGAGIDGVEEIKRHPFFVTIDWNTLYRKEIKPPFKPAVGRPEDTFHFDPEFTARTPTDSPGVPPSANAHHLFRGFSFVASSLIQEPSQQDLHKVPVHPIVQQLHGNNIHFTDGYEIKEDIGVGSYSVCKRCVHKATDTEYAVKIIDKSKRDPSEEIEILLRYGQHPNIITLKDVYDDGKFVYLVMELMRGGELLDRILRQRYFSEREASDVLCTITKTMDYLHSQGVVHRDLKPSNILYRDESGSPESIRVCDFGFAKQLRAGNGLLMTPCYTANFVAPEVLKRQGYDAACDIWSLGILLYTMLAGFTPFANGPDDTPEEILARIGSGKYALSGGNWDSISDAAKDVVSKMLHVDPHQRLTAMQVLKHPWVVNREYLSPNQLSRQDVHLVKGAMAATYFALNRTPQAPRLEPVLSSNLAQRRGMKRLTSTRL
5'-AMP-activated protein kinase catalytic subunit alpha-1 (Homo sapiens), sequence (Q13131 whole entry, looked up): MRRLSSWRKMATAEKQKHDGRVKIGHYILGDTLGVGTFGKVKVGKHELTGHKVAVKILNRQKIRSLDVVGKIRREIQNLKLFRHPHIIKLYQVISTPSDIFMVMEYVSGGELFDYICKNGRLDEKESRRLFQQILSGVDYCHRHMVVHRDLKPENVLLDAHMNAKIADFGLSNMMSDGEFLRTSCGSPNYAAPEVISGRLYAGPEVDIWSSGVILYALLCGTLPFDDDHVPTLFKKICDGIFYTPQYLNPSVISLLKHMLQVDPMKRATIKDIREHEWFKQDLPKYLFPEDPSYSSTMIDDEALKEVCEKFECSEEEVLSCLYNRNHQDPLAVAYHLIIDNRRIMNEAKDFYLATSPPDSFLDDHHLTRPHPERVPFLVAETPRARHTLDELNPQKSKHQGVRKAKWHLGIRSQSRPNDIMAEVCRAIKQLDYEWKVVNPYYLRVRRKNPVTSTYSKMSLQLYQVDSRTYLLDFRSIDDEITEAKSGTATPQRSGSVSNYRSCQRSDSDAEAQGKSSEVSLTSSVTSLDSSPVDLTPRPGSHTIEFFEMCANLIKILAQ

SMILES | inhibition [1] [%] | inhibition [2] [%] | inhibition [3] [%] | inhibition [4] [%] | inhibition [5] [%] | inhibition [6] [%] | inhibition [7] [%] | inhibition [8] [%] | inhibition [9] [%] | inhibition [10] [%] | inhibition [11] [%] | inhibition [12] [%] | inhibition [13] [%] | inhibition [14] [%] | inhibition [15] [%] | inhibition [16] [%] | inhibition [17] [%] | inhibition [18] [%] | inhibition [19] [%] | inhibition [20] [%]
NS(=O)(=O)c1ccc(NC=C2C(=O)Nc3ccc4ncsc4c32)cc1 | 55.1 | 27.4 | 69.4 | 15.1 | 53.4 | 17.7 | 57.1 | 34.3 | 80.5 | 29.3 | 77.4 | 19.7 | 64 | 8.38 | 36.4 | 5.73 | 19.1 | 38.4 | 68.2 | 24
CS(=O)(=O)CCNCc1nc(-c2ccc3ncnc(Nc4ccc(OCc5cccc(C(F)(F)F)c5)cc4)c3c2)cs1 | -0.55 | 0.87 | 1.92 | -1.01 | 0.29 | 1.21 | 1.84 | 1.45 | 2.09 | 0.32 | 0.37 | -0.21 | -1.85 | 3.52 | 2.19 | 1.04 | 1.17 | 1.78 | 2.03 | 3.05
NC(=O)c1cccc(Nc2nccc(Nc3cccc(F)c3)n2)c1 | 0.46 | 0.51 | 1.52 | -1.2 | 1.35 | 0.35 | 1.16 | 1.27 | 1.94 | 1.27 | 6.03 | 0.89 | -0.08 | 3.63 | 3.3 | 0.73 | -1.45 | -0.48 | 3.96 | 1.99
CN(C)C(=O)O[C@@H]1CN[C@@H](C#Cc2cc3ncnc(Nc4ccc(OCc5cccc(F)c5)c(Cl)c4)c3s2)C1 | 1.13 | -1.58 | -0.74 | 0.43 | 0.71 | 0.2 | 1.13 | 0.12 | 2.54 | 0.51 | 1.1 | 0.97 | 0.35 | -1.98 | 1.45 | -0.94 | -0.47 | 1.21 | -0.92 | -1.56
O=S(=O)(CCOCc1ccc(-c2ccc3ncnc(Nc4ccc(OCc5cccc(F)c5)c(Cl)c4)c3c2)o1)c1ccccc1 | 3.68 | 1.09 | 6.38 | -1.65 | 1.43 | -0.82 | 1.23 | -0.87 | 1.09 | -1.59 | -0.62 | 1.34 | 2.27 | 3.28 | -0.92 | 3.38 | 1.38 | -0.69 | 1.2 | 4.55
CS(=O)(=O)Nc1cccc(-c2ccc3c(NC(=O)C4CC4)n[nH]c3c2)c1 | 0.09 | 0.82 | -0.9 | -0.15 | -0.83 | 1.31 | 1.41 | 1.1 | 2.19 | 1.24 | 1.64 | 1.2 | 1.36 | 0.93 | -0.04 | 1.19 | -0.96 | 1.97 | 1.56 | -0.32
CC(C)c1ccc2c(c1)NC(=O)/C2=N/Nc1ccc(S(N)(=O)=O)cc1 | -1.28 | -1.58 | -0.82 | 0.52 | 0.63 | -0.56 | 2.05 | 1 | 2.15 | -0.83 | 0.17 | 0.54 | 0.73 | 5.31 | -4.03 | 4.97 | -1.88 | -0.83 | 0.29 | 1.03
COc1cccc(-n2ncc3c(N/N=C/c4ccc(C)cc4)ncnc32)c1 | 4.15 | 3.08 | 5.34 | 2.5 | 6.59 | 0.75 | 5.14 | 3.75 | 4.8 | 0.68 | 3.14 | 0.12 | 3.62 | 1.23 | 2.8 | 3.8 | 2.61 | 1.9 | 6.98 | 7.16
CN1CCN(C(=O)c2ccc(NC(=O)Nc3ccc(N(C)c4ccnc(Nc5ccc(CS(C)(=O)=O)cc5)n4)cc3)cc2)CC1 | 18.7 | 11.3 | 52 | 0.85 | 2.5 | 0.47 | 2.98 | 2.14 | 4.07 | 2.06 | 5.11 | 0.94 | 3.35 | 1.96 | 7.04 | 2.75 | 1.79 | 2.09 | 5.52 | 3.27
NS(=O)(=O)c1cccc(-c2cc3ccncc3cc2OCc2ccccc2)c1 | 2.75 | 2.25 | 2.26 | 1.02 | 2.9 | 0.82 | 2.13 | 2.81 | 2.38 | 2.55 | 3.01 | 3.46 | 3.63 | 5.08 | 6.91 | 9.81 | 1.63 | 4.1 | 5.8 | -0.75
COc1cc(Nc2nccc(-c3cnn4ncccc34)n2)cc(OC)c1 | 8.16 | 2.33 | 15 | 1.35 | 3.27 | 1.72 | 4.75 | 1.42 | 5.35 | 0.97 | 6.06 | 2.68 | 4.34 | 1.68 | -0.04 | 1.95 | 2.1 | 3.39 | 16.7 | 0.99
Nc1ccc(C#Cc2cncnc2Nc2ccc(OCc3cccc(F)c3)c(Cl)c2)cc1 | 2.72 | 1.93 | 1.92 | 1.19 | 1.59 | 0.98 | 1.75 | 1.56 | 3.21 | 0.9 | 0.51 | 1.87 | 2.62 | 4.82 | 3.04 | 2.22 | 2.3 | 1.54 | 2.87 | -0.27
COc1cc2ncnc(Nc3ccc(C)c(O)c3)c2cc1OC | 0.99 | 3.05 | 3.9 | 1.8 | 6.05 | 1.52 | 3.02 | 3.28 | 3.51 | 2.48 | 3.03 | 2.84 | 5.46 | 3.56 | 2.34 | 2.82 | 4.55 | 4.38 | 5.7 | 3.32
CN(C)C(=O)O[C@H]1CN[C@H](C#Cc2cc3ncnc(Nc4ccc(OCc5cccc(F)c5)c(Cl)c4)c3s2)C1 | 4.25 | 2.11 | 2.54 | 1.95 | 2.1 | 0.75 | 1.6 | 0.37 | 3.74 | 0.96 | 1.62 | 0.38 | 1.38 | 0.9 | -0.85 | 0.13 | 0.86 | 2.01 | 2.18 | 1.83
CCS(=O)(=O)c1ccc(OC)c(Nc2nccc(N(C)c3ccc4c(C)n[nH]c4c3)n2)c1 | 2.51 | 2.12 | 4.04 | -0.57 | 3.78 | -0.28 | 0.94 | -0.47 | 1.56 | -1.99 | -0.55 | 2.43 | 2.8 | 4.15 | 2.6 | 3.28 | 1.75 | 1.93 | 2.62 | 2.9
Cc1cc(Cl)cc2c1NC(=O)C2=NNc1ccc(S(N)(=O)=O)cc1 | 0.46 | 2.77 | 4.97 | 2.28 | 4.19 | 1.6 | 3.02 | 2.57 | 1.19 | 0.74 | 1.2 | 2.17 | 3.67 | 1.33 | 7.78 | 2.89 | 5.67 | 1.67 | 4.05 | -0.13
COC(=O)c1cncc(/C=C/c2c(C)cc(O)cc2C)c1 | 1.27 | 3.8 | 5.21 | 2.26 | 4.95 | 1.3 | 2.62 | 2.03 | 2.47 | 1.66 | 6.87 | 3.1 | 4.65 | 3.28 | 2.28 | 2.89 | 4.83 | 2.38 | 5.18 | 0.21
CN(C)CCCn1c(-c2nonc2N)nc2cnccc21 | 32.8 | 11.6 | 45.3 | 2.28 | 11.8 | 1.45 | 6.61 | 4.55 | 16.4 | 1.79 | 4.47 | 2.27 | 4.15 | 2.98 | 2.34 | 2.21 | 3.38 | 2.93 | 2.04 | 3.05
COc1ccc(-c2nn3ncccc3c2-c2ccnc(Nc3cccc(C(F)(F)F)c3)n2)cc1 | 0.6 | 2.74 | 1.41 | 1.07 | 2.11 | 1.27 | 1.97 | 1.64 | 2.11 | 0.81 | 0.26 | 1.37 | 2.02 | 1.57 | 4.94 | 3.1 | 3.41 | 2.78 | 3.84 | 1.06
C[C@@H](Oc1cc(-n2cnc3ccc(OCC4CCN(C)CC4)cc32)sc1C(N)=O)c1ccccc1C(F)(F)F | 12 | 1.51 | 12 | 5.1 | 32.7 | 11.8 | 52 | 3.14 | 30.9 | 13.2 | 54.9 | 0.5 | 2.02 | -2.58 | -0.14 | -1.97 | -2.55 | 5.76 | 32.6 | 2.88
Cc1ccc(Nc2ccnc(Nc3cccc(C(N)=O)c3)n2)cc1O | 5.78 | 4.11 | 13.6 | 2.41 | 3.62 | 1.82 | 2.23 | 1.81 | 3.37 | 2.28 | 7.33 | 1.93 | 4.05 | 5.55 | 3.06 | 1.32 | 3.83 | 2.46 | 6.79 | 1.35
